# Source: PubChem BioAssay
# An excerpt weighted towards active compounds, which were near 1.7% of everything screened.
# RecA intein inh: Mtb RecA intein splicing inhibition; cell-free RecA intein splicing, fluorescence; inhibition, % (test concentration not listed); 0.75% of 290,000 active; AID 2221; in the data active means inhibition above about 30%;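 further: 0% = vehicle wells and 100% = reference inhibitor control wells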
# Target sequence (P9WHJ3 whole entry, looked up): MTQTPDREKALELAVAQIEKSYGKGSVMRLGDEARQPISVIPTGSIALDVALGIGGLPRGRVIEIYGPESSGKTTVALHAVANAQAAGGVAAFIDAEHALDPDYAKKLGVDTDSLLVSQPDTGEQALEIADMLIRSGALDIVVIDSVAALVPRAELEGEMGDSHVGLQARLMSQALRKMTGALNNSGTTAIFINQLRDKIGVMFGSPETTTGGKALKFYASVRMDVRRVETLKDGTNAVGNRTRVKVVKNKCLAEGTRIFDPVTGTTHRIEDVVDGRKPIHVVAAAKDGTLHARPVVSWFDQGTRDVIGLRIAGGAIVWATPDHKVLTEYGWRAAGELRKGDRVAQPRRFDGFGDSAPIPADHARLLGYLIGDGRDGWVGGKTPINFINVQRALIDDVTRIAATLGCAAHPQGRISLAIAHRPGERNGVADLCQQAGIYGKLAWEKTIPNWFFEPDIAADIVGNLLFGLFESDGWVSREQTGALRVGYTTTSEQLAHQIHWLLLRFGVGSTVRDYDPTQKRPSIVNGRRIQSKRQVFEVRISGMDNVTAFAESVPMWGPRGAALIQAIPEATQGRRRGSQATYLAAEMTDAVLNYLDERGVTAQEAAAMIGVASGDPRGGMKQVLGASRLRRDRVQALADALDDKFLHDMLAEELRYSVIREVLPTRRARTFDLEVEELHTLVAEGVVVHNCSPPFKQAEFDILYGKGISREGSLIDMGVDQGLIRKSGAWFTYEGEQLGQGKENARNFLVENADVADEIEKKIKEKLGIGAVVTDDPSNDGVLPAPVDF
# PfHsp40 yeast: restores yeast growth despite PfHsp40 toxicity. S. cerevisiae expressing PfHsp40, growth rescue, ATP luminescence. growth rescue, % at 12.5 µM. 0.68% of 340,000 active. AID 504582; in the data active means growth rescue above about 28%, passing the limit was not always enough;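 further: yeast W303a lacking pdr1 and pdr3 grown in galactose medium; growth measured after three days at 30 °C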
# Mtb hypoxia rep: reduces hypoxia-regulated biosensor signal in M. tuberculosis | M. tuberculosis hypoxia-regulated fluorescent reporter, fluorescence | fluorescence inhibition, % (no concentration beside the values) | 0.1% of 300,000 active; in the data active means fluorescence inhibition mostly above about 23%, no sharp cut-off; inactive means mostly below about 17%
# Mtb bLac sens: beta-lactam sensitization of Mtb H37Rv; M. tuberculosis H37Rv growth with meropenem, percent inhibition; inhibition, % at 25 µM; 0.27% of 330,000 active; AID 434955; call rule not given here;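 further: growth measured after seven days incubation then overnight dye step; 0% = bacteria only wells and 100% = bacteria with antibiotic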
# CCHF vOTU inh-1: blocks the CCHF virus ovarian tumor domain protease. CCHFV vOTU protease, Pep-AMC fluorescence. inhibition, % at 11.5 µM. 0.55% of 370,000 active; further: 0% = vehicle wells with enzyme and 100% = no enzyme wells
# CCHF vOTU inh-2: confirmation of CCHF virus vOTU protease inhibitors | inhibition, % at 11.5 µM | AID 686976 | Recombinant CCHFV vOTU, Pep-AMC fluorescence | 17% of 1,900 active | shares compounds with CCHF vOTU inh-1
# Active calls of the source: *; ? = inconclusive; . = not tested or not shown; ! = not active in a repeat. Unless noted, no stated cut-off is given here; in the data, active means inhibition above about 30%; inactive means the rest.
SMILES,RecA intein inh,PfHsp40 yeast,Mtb hypoxia rep,Mtb bLac sens,CCHF vOTU inh-1,CCHF vOTU inh-2
CC(C)CCOP(=O)(c1ccc(N(C)C)cc1)C(O)c1ccc(Cl)cc1Cl (stereo unspecified),22,3,8,9,41*,1
COC(=O)C1=C(c2ccc(F)cc2OCc2ccccc2)CC2CCC1N2C(=O)N1CCCC1 (stereo unspecified),.,.,9,.,.,.
Fc1c(F)c(F)c(C=NNC(=S)Nc2cccnc2)c(F)c1F,.,.,13,.,.,.
CCC1(CC)NC(=O)N(CC(=O)OC(C)C(=O)Nc2cc([N+](=O)[O-])ccc2OC)C1=O (stereo unspecified),-4,0,-2,?,30*,-5
CC1(C)OC2CC3C4CCC5=CC(=O)CC[C@]5(C)[C@@]4(F)C(O)C[C@]3(C)[C@]2(C(=O)CCl)O1 (stereo partly specified),.,.,-1,.,.,.
C=CCCC(Cc1ccc(F)cc1)C(=O)OCC(Cc1c[nH]c2ccccc12)NC(=O)C(CC=C)CC(=O)N(CCO)Cc1ccccc1 (stereo unspecified),.,.,-4,.,.,.
CCC1Sc2ccc(S(=O)(=O)CCC(=O)Nc3ccc(OC(F)(F)F)cc3)cc2NC1=O (stereo unspecified),1,-1,-11,1,39*,8
O=c1[nH]c2ccccc2nc1-c1nnnn1C1CCCC1,.,.,.,.,-21,.
O=C1C(Nc2ccccc2)=C(N2CCCCC2)C(=O)c2ccccc21,46*,0,-6,40,101*,87*
O=S(=O)(O)c1cc(Cl)cc(N=Nc2ccc(O)cc2O)c1O,.,58*,.,.,31*,8
COc1ccc(C=NNC(=O)c2ccccc2Br)cc1COc1ccc(F)cc1,.,.,8,.,.,.
COC(=O)[C@@]12C[C@@H](CC(=O)NCCCCc3ccccc3)C(=O)N(Cc3cccc4ccccc34)C1=CCC(C)(C)C2,.,.,.,.,30*,9
Cc1ccc(S(=O)(=O)N2[C@@H](c3ccc(F)cc3)C(C(=O)O)=CC[C@H]2c2cccc(Cl)c2)cc1,.,9,.,-14,3,.
COC(=O)C1=C(c2cc3ccccc3o2)CC2CCC1N2C(=O)N1CCOCC1 (stereo unspecified),.,.,21,.,.,.
CC(=NNc1ccc(Cl)c(C(=O)O)c1)c1ccccn1,.,.,5,.,.,.
CCCCOCCCNC(=O)C[C@H]1C[C@@]2(C(=O)OC)C(=C[C@H](C(C)(C)C)O[C@@H]2C)N(Cc2ccc(Cl)cc2Cl)C1=O,.,.,.,.,39*,7
CCC(=O)c1c(CC)c2n3c1CCC3CCC2 (stereo unspecified),.,.,22,.,.,.
COc1ccc([C@H]2CC(=O)C=C(/C=C/c3ccccc3)C2)cc1OC,.,4,.,91,30*,8
CN1CC[C@@]2(C)c3cc(O)ccc3N(C)[C@@H]12,.,-1,.,.,40*!,28
O=C(c1ccc(Br)o1)N1CCC(c2nc3ccccc3[nH]2)CC1,1,0,-3,-4,34*,-27
O=C(NCCc1ccccc1)c1cccc2c1C(=O)c1ccc(N3CCOCC3)cc1S2(=O)=O,.,-2,6,4,6,.
CCOC(=O)C1CCN(C2=C(NS(=O)(=O)c3ccc(Cl)cc3)C(=O)c3ccccc3C2=O)CC1,14,0,6,3,4,.
CCCSc1cc(NCCOC(C)=O)c([N+](=O)[O-])c2nonc12,8,2,.,26,-5,.
COCCn1c(SCC(=O)NN2C(=O)NC(C)(c3ccccc3)C2=O)nnc1-c1ccncc1 (stereo unspecified),.,-1,-1,1,35*,-21
Cc1c(N=C(N)N=C(N)Nc2ccc(Br)cc2)c(=O)n(-c2ccccc2)n1C,.,.,10,.,.,.
SMILES,RecA intein inh,PfHsp40 yeast,Mtb hypoxia rep,Mtb bLac sens,CCHF vOTU inh-1,CCHF vOTU inh-2
COc1ccc(N2C(=O)C(Cl)=C(Nc3ccccc3OC)C2=O)cc1,0,3,5,3,36*,-5
COc1ccc2nc(NC(=O)CCN3C(=S)NC(C)(C)CC3C)sc2c1 (stereo unspecified),-1,-1,6,3,36*,-25
O=c1[nH]c(=S)[nH]c2c1C(c1ccc(Br)cc1)c1c([nH]c(=S)[nH]c1=O)O2,-2,0,-3,-5,43*,41*
COc1ccc(CNC(=O)CC(C)=NNC(=O)c2ccc([N+](=O)[O-])cc2Cl)cc1,.,.,1,.,.,.
COC(=O)c1ccc(-c2nc3cc(Cl)c(N)cc3s2)cc1,3,-1,.,-7,43*,-5
C=CCC[C@H](Cc1ccc(F)cc1)C(=O)OC[C@@H](Cc1c[nH]c2ccccc12)NC(=O)[C@@H](CC=C)CC(=O)N(CCO)Cc1ccccc1,.,0,.,3,32*,8
COc1cc(C=Nn2c(-c3cc(-c4ccccc4)n[nH]3)n[nH]c2=S)ccc1OC(C)=O,.,.,.,.,30*,-12
CCCCCCCN1CCC(=O)N(C(CO)c2ccccc2)CC1 (stereo unspecified),.,.,8,.,.,.
CCOC(=O)c1c(CSC(=N)N)n(C)c2cc(Br)c(OC(C)=O)cc12,25,-2,15,2,12,.
CC(C)CCCCCCNC(=S)Nc1ccc(S(=O)(=O)N2CCOCC2)cc1,1,2,-1,6,31*,11
CCCCCCCCNS(=O)(=O)CCNCc1ccc(OC)cc1,.,0,.,.,32*,6
Cc1ccc(NC(=O)Cc2ccc(Cl)c(Cl)c2)cc1S(=O)(=O)N(C)C,11,-1,9,19,30*,-9
C[C@]12CCC3C(=CCc4cc(O)ccc43)C1CCC2=O (stereo partly specified),.,.,0,.,.,.
CCc1cc(-c2onc(C)c2-c2cscn2)c(O)cc1OC,2,2,3,-1,31*,-7
COC(=O)c1ccsc1NS(C)(=O)=O,.,.,.,.,31*,-19
O=C(NCc1ccccc1)c1ccc2nc(-c3ccco3)c(-c3ccco3)nc2c1,-4,-1,.,2,49*,-1
O=C(/C=C/c1ccc([N+](=O)[O-])s1)N1CCCCC1,-4,-2,20,100,32*,32*
CCOC(=O)C1C2COc3cc(OC)ccc3C2N2C(=O)CN(Cc3ccc(Cl)cc3)C(=O)[C@@]12C (stereo partly specified),.,.,5,.,.,.
CCCCc1c(-c2ccc(F)cc2F)ncn1CCc1ccccc1OC,.,.,.,.,40*,5
Cc1ccc(NC(=O)COC(=O)C2C3CC4OC(=O)C2C4C3)cc1 (stereo unspecified),-5,-1,1,-6,40*,-22
c1ccc(NN=C(Cc2nc3ccccc3[nH]2)c2ccccc2)cc1,.,.,-2,.,.,.
O=C(Nc1ccc2c(c1)OCO2)OC1CC2CCC(=O)N3CCC(C1)C23 (stereo unspecified),.,.,0,.,.,.
CCCCCCn1c(=O)n2n(c1=O)C[C@]1(OC(=O)NCC3CCCCC3)CN(S(=O)(=O)c3ccc(C)cc3)C[C@]1(O)C2,.,.,.,.,32*,8
COc1ccc(C(C)=NNC(=O)c2ccncc2)cc1[N+](=O)[O-],.,.,22,.,.,.
O=C(COC(=O)c1ccc(Cl)cc1)NC(=O)NC1CCCC1,.,0,8,.,8,.
COc1cc2cc(Oc3ccc4ccc(=O)oc4c3)c(=O)oc2cc1OC1OC(CO)C(O)C(O)C1O (stereo unspecified),.,.,10,.,.,.
Cc1ccc2c(c1)NC(=O)[C@@]1(C)C(c3ccccc3)C3COc4ccccc4C3N1C2=O (stereo partly specified),.,.,9,.,.,.
Cc1ccc(C)c(/C(O)=C2\C(=O)C(=O)N(CCCN3CCOCC3)C2c2cccnc2)c1 (stereo unspecified),-2,0,-5,.,46*,-16
CCCN1C(=O)C(NC(C)=O)c2ccccc21 (stereo unspecified),-1,0,5,2,12,.
